Where “and” joins values, the source holds several entries; their conditions need not be identical. Identical values can stand only once. Results filed as inconclusive are left out. Some compounds were tested as several samples or in several runs, with calls that do not always agree. Calls of active or inactive are those of the source. Rule for the calls, unless noted: active = hit-call score of the fitted dose curve at least 0.9, where 1 is the maximum; inactive = score below 0.9.
Key:
[1] = read-out: Monokine induced gamma interferon (MIG), CXCL9 (gene 4283); assay: BSK_KF3CT_MIG: BioMAP Diversity Plus: KF3CT Assay for Monokine induced gamma interferon (MIG) Biomarker Activity (AID 2284248); details: primary human keratinocytes with fibroblasts
How it was run: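 Human keratinocyte plus foreskin fibroblast primary co-culture dosed with test chemical for 24 h; MIG level measured by ELISA and fitted in the positive direction against DMSO as baseline.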

[2] = read-out: Collagen I, COL1A1 (gene 1277); assay: BSK_hDFCGF_CollagenI: BioMAP Diversity Plus: hDFCGF Assay for Collagen I Biomarker Activity (AID 2284250); details: primary human foreskin fibroblasts
How it was run: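 Collagen I ELISA, primary human foreskin fibroblasts, 24 h chemical exposure, DMSO = negative control/baseline, positive fitting direction.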

[3] = read-out: Interferon-inducible T-cell alpha chemoattractant (ITAC), CXCL11 (gene 6373); assay: BSK_hDFCGF_ITAC: BioMAP Diversity Plus: hDFCGF Assay for Interferon-inducible T-cell alpha chemoattractant (ITAC) Biomarker Activity (AID 2284251); details: primary human foreskin fibroblasts
How it was run: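 Chemical dosing of primary human foreskin fibroblast cultures preceded ELISA measurement of I-TAC at 24 h. Response was analysed in the positive direction using DMSO as baseline, while parallel SRB staining measured cytotoxicity.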

[4] = read-out: Plasminogen activator inhibitor-1 (PAI1), SERPINE1 (gene 5054); assay: BSK_KF3CT_PAI1: BioMAP Diversity Plus: KF3CT Assay for Plasminogen activator inhibitor-1 (PAI1) Biomarker Activity (AID 2284252); details: primary human keratinocytes with fibroblasts
How it was run: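 Cells (human keratinocytes co-cultured with foreskin fibroblasts) are exposed to test chemical for 24 h. PAI-1 is then measured by ELISA and analysed for signal gain against DMSO.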

[5] = read-out: Interleukin-8 (IL8), CXCL8 (gene 3576); assay: BSK_KF3CT_IL8: BioMAP Diversity Plus: KF3CT Assay for Interleukin-8 (IL8) Biomarker Activity (AID 2284254); details: primary human keratinocytes with fibroblasts
How it was run: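 Human primary keratinocyte plus foreskin fibroblast co-culture dosed with test chemicals; IL-8 measured by ELISA 24 h after dosing. Activity fitted in the positive direction relative to DMSO negative control.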

[6] = read-out: Collagen III, COL3A1 (gene 1281); assay: BSK_MyoF_CollagenIII: BioMAP Diversity Plus: MyoF Assay for Collagen III Biomarker Activity (AID 2284239); details: primary human lung fibroblasts
How it was run: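 Human lung fibroblasts were dosed with chemicals and, 24 hours later, collagen III was measured by ELISA. Activity was fitted in the positive direction against the DMSO negative-control baseline.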

[7] = read-out: Interleukin 17F (IL17F), IL17F (gene 112744); assay: BSK_BT_xIL17F: BioMAP Diversity Plus: BT Assay for Interleukin 17F (IL17F) Biomarker Activity (AID 2284243); details: primary human B cells with PBMC
How it was run: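 B cell/PBMC co-culture (human primary), 24 h compound exposure; sIL-17F by Luminex xMAP; gain-of-signal fit vs DMSO baseline.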

[8] = read-out: Actin alpha 1 (ACTA1), ACTA1 (gene 58); assay: BSK_MyoF_ACTA1: BioMAP Diversity Plus: MyoF Assay for Actin alpha 1 (ACTA1) Biomarker Activity (AID 2284244); details: primary human lung fibroblasts
How it was run: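 Cells were exposed to chemical for 24 h before a-SMA levels were quantified by ELISA in human lung fibroblasts. Increases were fitted against DMSO as negative control; parallel SRB staining (0.1% after 10% TCA fixation, 560 nm) assessed cytotoxicity.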

[9] = read-out: Interleukin 2 (IL2), IL2 (gene 3558); assay: BSK_BT_xIL2: BioMAP Diversity Plus: BT Assay for Interleukin 2 (IL2) Biomarker Activity (AID 2284245); details: primary human B cells with PBMC
How it was run: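 The BT system combines human B cells with peripheral blood mononuclear cells. Twenty-four hours after chemical dosing, secreted IL-2 was measured with xMAP bead technology, and responses were analyzed as increases over DMSO controls.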

[10] = read-out: Basic fibroblast growth factor (bFGF), FGF2 (gene 2247); assay: BSK_MyoF_bFGF: BioMAP Diversity Plus: MyoF Assay for Basic fibroblast growth factor (bFGF) Biomarker Activity (AID 2284246); details: primary human lung fibroblasts
How it was run: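 Chemicals are added to human lung fibroblast cultures and incubated 24 h. bFGF is then measured by ELISA, while parallel cultures receive SRB staining for total protein as a cytotoxicity check. Data are fitted upward against DMSO.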

[11] = read-out: Collagen IV, COL4A1 (gene 1282); assay: BSK_MyoF_CollagenIV: BioMAP Diversity Plus: MyoF Assay for Collagen IV Biomarker Activity (AID 2284247); details: primary human lung fibroblasts
How it was run: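 Human lung fibroblast system, 24 h chemical exposure. Endpoint: Collagen IV by ELISA, upward fit vs DMSO.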

[12] = UKN4_HCS_LUHMES_cell_viability: Viability Assessment in the University of Konstanz (UKN) Leist Lab Neurite Outgrowth Assay in human LUHMES cells (UKN4) (AID 2284232)
How it was run: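 Cells switched to differentiation medium at day 0, replated on day 2 in medium lacking cAMP and GDNF, and compound-treated once attached. Live staining began 23.5 h later, imaging followed at 24 h.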

[13] = UKN2_HCS_IMR90_cell_viability: Viability Assessment in the University of Konstanz (UKN) Leist Lab Neural Crest Cell Migration Assay in human induced IMR90 Pluripotent Stem Cells (UKN2) (AID 2284233);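 note: viability of neural crest cells differentiated from IMR90 iPSC measured by calcein-AM fluorescence imaging; cells exposed to compound for 24 h after a 24 h migration phase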
How it was run: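 cMINC format, iPSC-derived neural crest (IMR90); 24 h migration (EGF/FGF, N2-S), then 24 h toxicant. Calcein-AM/H-33342 stain 30 min; fluorescence intensity by HCS; DMSO-normalised, bidirectional fitting.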

[14] = CCTE_Mundy_HCI_Cortical_NOG_NeuronCount: CCTE's Neurite Outgrowth Assay in rat cortical cells for Neuron Count, Mundy Lab (AID 2284236; active = hit-call score of the fitted dose curve at least 0.9, where 1 is the maximum;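 note: neurons counted by imaging betaIII-tubulin and Hoechst stained cortical cells; cells exposed to compound for about 48 hours before fixation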)
How it was run: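 Read-out: neuron number by high-content imaging of betaIII-tubulin (Alexa Fluor-488) and Hoechst-labelled rat primary cortical cells.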

[15] = CCTE_Mundy_HCI_Cortical_NOG_BPCount: CCTE's Neurite Outgrowth Assay in rat cortical cells for Branch Point Count, Mundy Lab (AID 2284237)
How it was run: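 Measured 50.33 h after dosing, this morphology endpoint uses rat primary cortical cultures labelled for betaIII-tubulin. Branch points are quantified by high-content imaging, with DMSO as negative control and baseline.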

[16] = CCTE_Mundy_HCI_hNP1_Casp3_7: CCTE's Caspase-Glo 3/7 Assay in human neuroprogenitor cells for Apoptosis, Mundy Lab (AID 2284240)
How it was run: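 Neuroepithelial-lineage stem cells from WA09 embryonic cells were treated with chemicals after 40–44 h of culture. Twenty-four hours later, caspase-3/7 activation was detected luminescently after a 30 min room-temperature reagent step, with DMSO as baseline.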

[17] = CCTE_Mundy_HCI_hNP1_CellTiter: CCTE's Cell Titer-Glo 2 Assay in human neuroprogenitor cells for Viability, Mundy Lab (AID 2284241; active = hit-call score of the fitted dose curve at least 0.9, where 1 is the maximum;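 for AC50: a hit is a drop in ATP luminescence versus DMSO meaning reduced viability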)
How it was run: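 Measures ATP content in human neural progenitors derived from WA09 embryonic cells. Read-out at 26.5 hours after dosing, with DMSO serving as the negative control and baseline.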

[18] = CCTE_Mundy_HCI_Cortical_Synap_Neur_Matur_NeuronCount: CCTE's Synaptogenesis and Neurite Maturation Assay in rat cortical cells for Neuron Count, Mundy Lab (AID 2284242; active = hit-call score of the fitted dose curve at least 0.9, where 1 is the maximum)
How it was run: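 Cortical cells from rat are plated, treated with AraC at DIV 5, and exposed to test chemicals with a media change at DIV 7. At DIV 12 they are fixed and immunostained (MAP2, synaptophysin), and imaged neuron counts are compared against DMSO controls.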

[19] = TAMU_PeakParms_SingleDonor1434_QT: Texas A&M University (TAMU) 1.5-hr Human Induced Pluripotent Stem Cell (iPSC)-derived Cardiomyocytes Calcium (Ca+2) Flux Assay for Cardiotoxicity: QT (decay-rise ratio) (AID 2284235; active = hit-call score of the fitted dose curve at least 0.9, where 1 is the maximum)
How it was run: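 Decay/rise ratio of calcium-flux fluorescence scored after 90 min exposure (37C) of donor 1434 iPSC cardiomyocytes to 0.2–100 uM (0.5% DMSO). Beat-cessation and severe-notch points removed; POD is EC05, a 5% rise over DMSO.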

Measured: AC50

CCCCC(CC)COCC1CO1 (stereo not drawn)
inactive: [1] | [2] | [3] | [4] | [5]

O=C1CCCN1CCO
inactive: [1] | [2] | [3] | [4] | [5]

C#CC1(O)CC[C@H]2[C@@H]3CCC4=CCCC[C@@H]4[C@H]3CC[C@@]21C (stereo partly drawn)
active: [6] 31.8 µM | [7] 28.6 µM | [8] 32.2 µM | [9] 31.6 µM | [10] 33 µM
inactive: [11]

C=CCOCC(O)CCl (stereo not drawn)
inactive: [6] | [7] | [8] | [9] | [10] | [11]

CN1C(=O)N(C)C(O)C1O (stereo not drawn)
inactive: [1] | [2] | [3] | [4] | [5]

CCCCC(CC)COC(=O)c1ccccc1O (stereo not drawn)
inactive: [6] | [7] | [8] | [9] | [10] | [11]

O=c1c2ccccc2oc2ccccc12
active: [7] 3.97 µM
inactive: [6] | [8] | [9] | [10] | [11]

Nc1ncn([C@@H]2O[C@H](CO)[C@@H](O)[C@H]2O)c(=O)n1
inactive: [13] | [14] | [15] | [17] | [18]
active: [12] 16.5 µM | [13] 6.91 µM | [16] 5.45 µM | [17] 2.78 µM

CO[Si](OC)(OC)c1ccccc1
inactive: [1] | [2] | [3] | [4] | [5]

C=C[Si](OC(C)=O)(OC(C)=O)OC(C)=O
inactive: [1] | [2] | [3] | [4] | [5]

CC(C)(c1cc(Br)c(OCCO)c(Br)c1)c1cc(Br)c(OCCO)c(Br)c1
active: [6] 7.69 µM | [7] 23.8 µM | [8] 10.7 µM | [9] 18.7 µM | [10] 9.52 µM | [11] 9.43 µM

CCO[Si](CCCN=C=O)(OCC)OCC
inactive: [6] | [7] | [8] | [9] | [10] | [11]

Nc1ccc(N)c(Cl)c1
active: [1] 12.3 µM | [2] 26.7 µM | [3] 23.4 µM and 22.6 µM | [4] 13.1 µM and 26.5 µM
inactive: [1] | [2] | [5]

O=C(O)CCCC[C@@H]1SC[C@@H]2NC(=O)N[C@@H]21
inactive: [19]

CCCCCCCCCCCCCCCC[N+](C)(C)CC
active: [6] 0.967 µM | [7] 2.28 µM | [8] 0.757 µM | [9] 1.26 µM | [10] 8.45 µM | [11] 3.25 µM

COCc1c(C(C)C)nc(C(C)C)c(/C=C/[C@@H](O)C[C@@H](O)CC(=O)O)c1-c1ccc(F)cc1
inactive: [10] | [11]
active: [6] 0.867 µM | [7] 0.57 µM | [8] 0.0484 µM | [9] 0.58 µM

CCO[Si](C)(OCC)OCC
inactive: [1] | [2] | [3] | [4] | [5]

CCCCNc1ccc(NCCCC)c2c1C(=O)c1ccccc1C2=O
inactive: [6] | [7] | [8] | [9] | [10] | [11]

C/C=C\C/C=C/CCCCCCCCOC(C)=O
inactive: [6] | [10] | [11]
active: [7] 25.5 µM | [8] 31.9 µM | [9] 31.6 µM

COc1ccc2nc(N)sc2c1
inactive: [6] | [7] | [8] | [9] | [10] | [11]

From PubChem BioAssay (EPA / NIEHS)
